In all, about 2,900 compounds were measured (“IRF Lucia reporter activity, fold change vs agonist alone”: median about 0.9, highest 2% from about 2.8 on). The list comes from a sample in which the highest values are over-represented; it also holds similar structures and randomly drawn compounds.
Columns and labels:
[1] = system: RAW-Dual; assay: IRF Lucia reporter activity, fold change vs agonist alone; higher = enhanced IRF activity; conditions: library stock concentration (final ~1000-fold dilution): 10 mM, agonist: MPLA (TLR4) […]
Procedure, shortened: (§1)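 Cytotoxic wells were those whose IncuCyte confluency was below 70% of agonist controls in both mask sets. The cells were RAW-Dual macrophages at 50,000 cells/well in DMEM on 384-well plates, dosed with 50 nL of library stock by pin tool, stimulated with a PRR agonist 1 h later, and kept at 37 °C, 5% CO2 for 20 hours. IRF and NF-κB reporter activity, as fold change over agonist-alone wells, came from supernatant read by QuantiLuc luminescence and QuantiBlue absorbance, respectively.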

[2] = system: RAW-Dual; assay: IRF Lucia reporter activity, fold change vs agonist alone; cytotoxicity flag (confluency mask): not cytotoxic; higher = enhanced IRF activity
Procedure, shortened: as §1

[3] = system: RAW-Dual; assay: IRF Lucia reporter activity, fold change vs agonist alone; cytotoxicity flag (confluency mask): cytotoxic (confluency <70% of control); higher = enhanced IRF activity
Procedure, shortened: as §1

[4] = cytotoxicity flag (confluency mask): cytotoxic (confluency <70% of control)
[5] = agonist: 3'3'-cGAMP (STING) 10 ug/mL
[6] = cytotoxicity flag (confluency mask): not cytotoxic

COc1cc2c(Oc3ccc4[nH]c(C)cc4c3F)ncnc2cc1OCCCN1CCCC1.O=C(O)/C=C\C(=O)O
IRF Lucia reporter activity [1, 4]: 2.35

COS(=O)(=O)[O-].Cc1cc2c3c([n+](C)c4ccc(F)cc4c3c1)-c1cc(F)ccc1N2C (library stock concentration (final ~1000-fold dilution): 10 mM)
IRF Lucia reporter activity [2, 5]: 1.39 | IRF Lucia reporter activity ([2]; agonist: LPS (TLR4) 0.1 ug/mL): 1.53

CN1CCN(CCCN2c3ccccc3Sc3ccc(Cl)cc32)CC1.O=C(O)/C=C\C(=O)O.O=C(O)/C=C\C(=O)O
IRF Lucia reporter activity [1, 4]: 0.883

CN1CCN(CCCN2c3ccccc3Sc3ccc(Cl)cc32)CC1.O=C(O)/C=C\C(=O)O.O=C(O)/C=C\C(=O)O (library stock concentration (final ~1000-fold dilution): 10 mM)
IRF Lucia reporter activity [3, 5]: 0.64 | IRF Lucia reporter activity ([3]; agonist: LPS (TLR4) 0.1 ug/mL): 0.589

O=C(O)C1OC(Oc2cc3oc(-c4ccccc4)cc(=O)c3c(O)c2O)C(O)C(O)C1O (stereo unspecified) (library stock concentration (final ~1000-fold dilution): 10 mM)
IRF Lucia reporter activity [2, 5]: 0.96 | IRF Lucia reporter activity ([2]; agonist: LPS (TLR4) 0.1 ug/mL): 0.958

O=C(O)C1OC(Oc2cc3oc(-c4ccccc4)cc(=O)c3c(O)c2O)C(O)C(O)C1O (stereo unspecified)
IRF Lucia reporter activity [1, 6]: 1.03

CC(C)OC(=O)C(C)NP(=O)(OCC1OC(n2ccc(=O)[nH]c2=O)C(C)(F)C1O)Oc1ccccc1 (stereo unspecified) (library stock concentration (final ~1000-fold dilution): 10 mM)
IRF Lucia reporter activity [2, 5]: 1.04 | IRF Lucia reporter activity ([2]; agonist: LPS (TLR4) 0.1 ug/mL): 0.731

CC(C)OC(=O)C(C)NP(=O)(OCC1OC(n2ccc(=O)[nH]c2=O)C(C)(F)C1O)Oc1ccccc1 (stereo unspecified)
IRF Lucia reporter activity [1, 6]: 1.04

COc1cc2c(NC3CCN(C(C)C)CC3)nc(N3CCC(F)(F)CC3)nc2cc1OCCCN1CCCC1 (library stock concentration (final ~1000-fold dilution): 10 mM)
IRF Lucia reporter activity [3, 5]: 0.849 | IRF Lucia reporter activity ([3]; agonist: LPS (TLR4) 0.1 ug/mL): 4.2

COc1cc2nc(N3CCCC3)nc(NCCCCCN3CCCC3)c2cc1OC
IRF Lucia reporter activity [1, 4]: 0.8

COc1cc2c(NC3CCN(C(C)C)CC3)nc(C3CCCCC3)nc2cc1OCCCN1CCCC1 (library stock concentration (final ~1000-fold dilution): 10 mM)
IRF Lucia reporter activity [3, 5]: 0.154 | IRF Lucia reporter activity ([3]; agonist: LPS (TLR4) 0.1 ug/mL): 0.0189

COc1cc2nc(N3CCCC3)nc(NCCCCCN3CCCC3)c2cc1OC (library stock concentration (final ~1000-fold dilution): 10 mM)
IRF Lucia reporter activity [3, 5]: 0.313 | IRF Lucia reporter activity ([3]; agonist: LPS (TLR4) 0.1 ug/mL): 2.54

COc1cc2c(NC3CCN(C(C)C)CC3)nc(N3CCC(F)(F)CC3)nc2cc1OCCCN1CCCC1
IRF Lucia reporter activity [1, 4]: 0.652

COc1cc2c(cc1O)CCC1C2CCC2(C)C(O)CCC12 (stereo unspecified)
IRF Lucia reporter activity [1, 4]: 1.31

COc1cc2c(cc1O)CCC1C2CCC2(C)C(O)CCC12 (stereo unspecified) (library stock concentration (final ~1000-fold dilution): 10 mM)
IRF Lucia reporter activity [3, 5]: 0.205 | IRF Lucia reporter activity ([3]; agonist: LPS (TLR4) 0.1 ug/mL): 1.03

O=C(NOCC(O)CO)c1ccc(F)c(F)c1Nc1ccc(I)cc1F (stereo unspecified)
IRF Lucia reporter activity [1, 6]: 3.52

Cc1cc(C(=O)NOCCO)c(Nc2ccc(I)cc2F)n(C)c1=O
IRF Lucia reporter activity [1, 6]: 2.81

O=C(NOCC1CC1)c1ccc(F)c(F)c1Nc1ccc(I)cc1Cl
IRF Lucia reporter activity [1, 6]: 2.05

Cn1c(=O)c(F)c(Nc2ccc(I)cc2F)c2c(=O)n(CC(O)CO)cnc21 (stereo unspecified) (library stock concentration (final ~1000-fold dilution): 10 mM)
IRF Lucia reporter activity [2, 5]: 0.517 | IRF Lucia reporter activity ([2]; agonist: LPS (TLR4) 0.1 ug/mL): 0.819

Cc1cc(C(=O)NOCCO)c(Nc2ccc(I)cc2F)n(C)c1=O (library stock concentration (final ~1000-fold dilution): 10 mM)
IRF Lucia reporter activity [2, 5]: 0.824 | IRF Lucia reporter activity ([2]; agonist: LPS (TLR4) 0.1 ug/mL): 2.13

Cn1c(=O)c(F)c(Nc2ccc(I)cc2F)c2c(=O)n(CC(O)CO)cnc21 (stereo unspecified)
IRF Lucia reporter activity [1, 6]: 1.23

O=C(NOCC(O)CO)c1ccc(F)c(F)c1Nc1ccc(I)cc1F (stereo unspecified) (library stock concentration (final ~1000-fold dilution): 10 mM)
IRF Lucia reporter activity [2, 5]: 0.903 | IRF Lucia reporter activity ([2]; agonist: LPS (TLR4) 0.1 ug/mL): 3.61

O=C(NOCC(O)CO)c1cc(Br)c(F)c(F)c1Nc1ccc(I)cc1F (stereo unspecified)
IRF Lucia reporter activity [1, 6]: 2.39

O=C(NOCCO)c1ccc2cncn2c1Nc1ccc(I)cc1F
IRF Lucia reporter activity [1, 6]: 3.27

O=C(NOCCO)c1ccc2cncn2c1Nc1ccc(I)cc1F (library stock concentration (final ~1000-fold dilution): 10 mM)
IRF Lucia reporter activity [2, 5]: 0.814 | IRF Lucia reporter activity ([2]; agonist: LPS (TLR4) 0.1 ug/mL): 3.65

O=C(NOCC(O)CO)c1cc(Br)c(F)c(F)c1Nc1ccc(I)cc1F (stereo unspecified) (library stock concentration (final ~1000-fold dilution): 10 mM)
IRF Lucia reporter activity [2, 5]: 0.713 | IRF Lucia reporter activity ([2]; agonist: LPS (TLR4) 0.1 ug/mL): 2.11

O=C(NOCC1CC1)c1ccc(F)c(F)c1Nc1ccc(I)cc1Cl (library stock concentration (final ~1000-fold dilution): 10 mM)
IRF Lucia reporter activity [2, 5]: 0.525 | IRF Lucia reporter activity ([2]; agonist: LPS (TLR4) 0.1 ug/mL): 2.5

Reference: the supplement of paper PMC10037445
